Pf Dd2 growth: Plasmodium falciparum Dd2 growth inhibition. P. falciparum Dd2 growth, SYBR Green, 72 h. Potency, µM (titrated, usually from 28.9 µM), for the others: at the highest dose activity, negative = inhibition, usual class: inhibitors. hit rate 4.3% among 120,000. AID 1347417; active = well fitted inhibition curve with a large enough effect;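 note: plate controls were DMSO vehicle for no effect and reference drug for full effect; nearly all actives have a fitted effect of over 65% in size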
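Infected erythrocytes (Dd2, 0.3% parasitemia, 2.5% hematocrit final) are added to compound in RPMI-1640/Albumax II medium, grown 72 h at 37C in low oxygen, then lysed with saponin/Triton-X containing SYBR Green and read by fluorescence.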
* hit, by the source's call; i = inactive; [ ] = another dose, or the depositor's remark. Many of the other results were omitted from the sample, so hits are more common in it than they were. Potency is the fitted concentration of half-maximal effect.

SMILES | Pf Dd2 growth
COCC1(CNC(=O)c2ccc(OC)cc2)C[C@@H](O)[C@@H](O)C1 (stereo not given in full) | 8.8%[44.1 µM]
Cc1ncoc1C(=O)N1C[C@H]2OC(=O)N(CCc3cccc(Cl)c3)[C@H]2C1 | -12.0%
COc1ccc(CCNC(=O)CN2CC3CC(C2)[C@H]2CCCC(=O)N2C3)cc1OC (stereo not given in full) | -11.3%
CC(=O)c1ccc(NC(=O)N[C@H]2C[C@@](O)(C(=O)N[C@H](Cc3ccccc3)C(N)=O)C[C@@H](O)[C@@H]2O)cc1 | 21.4%
Cn1nc(C(=O)N2CC[C@@H]3CN(S(C)(=O)=O)[C@@H]3C2)c2ccccc21 | 5.9%
COc1cc(C2C(C(=O)OCC(C)C)=C(C)N=C3SCCC(=O)N32)ccc1OCc1ccccc1 (stereo not given) | -0.8%
C[C@H]1[C@@H]2[C@H]3OC(=O)[C@@H](C)[C@@H]3CC[C@@]2(C)CC[C@@H]1NC(=O)c1ccncc1 | i
Cn1cnc2cc(C(=O)N[C@@H]3COCC[C@@H]3OCc3cscn3)ccc21 | -18.5%
CCCS(=O)(=O)N[C@@H]1CN(C)C[C@H]1CN(C)C | 15.8%
COCCOc1ccc2c(n1)CCN(C(=O)c1cccc(C)c1)C2 | -34.9%
O=c1[nH]c(C2CCN(Cc3ccc(C(F)(F)F)cc3)CC2)nn1Cc1ccccc1 | i
O=C1NC2(CCN(CC3CCCCC3)C2)Oc2ccccc21 (stereo not given) | i
COCCNC(=O)C(NC(=O)c1ccc(OC)cc1)C1CCN(C(=O)c2cccc(C)c2)CC1 (stereo not given) | i
CCN(CC)c1cc(CCC(=O)N2CCN(c3cccc(OC)c3)CC2)ccn1 | i
CCN(CC)c1cc(CCC(=O)O)ccn1 | 53.1%
CCCNC(=O)[C@@H]1Cc2cn(Cc3c(C)noc3C)c3cccc(c23)[C@H](CC(C)C)N1 | 11.2µM*
COCCNC(=O)C1(C)CN(C)Cc2ccc(Nc3cccc(OC)c3)nc21 (stereo not given) | i
COc1ccc(OCC(=O)NCC(c2ccc(OC)cc2)N2CCOCC2)cc1 (stereo not given) | -0.8%
CC1CCCN(Cc2nc3c(c(=O)n(C)c(=O)n3C)n2Cc2ccc(Cl)cc2)C1 (stereo not given) | 22.1%
COCC1CN(C(C)=O)CC12CCN(Cc1cccc(C(F)(F)F)c1)CC2 (stereo not given) | -22.1%
CCC(CC)N1C[C@@H](CO)[C@H](c2nc(CCOC)no2)C1 | 18.2%
COCCc1noc([C@@H]2CN(Cc3ccccc3F)C[C@H]2CO)n1 | i
CC(C)(CC(=O)O)CC(=O)N[C@H]1CO[C@H]2[C@@H]1OC[C@@H]2n1nnnc1Oc1ccc(-n2cncn2)cc1 | 4.2%
O=C(C1CCCC1)N1CCC(CCOc2ccc(F)cc2)C1 (stereo not given) | i
Cc1ccc(-c2cn3c(n2)sc2cc(C(=O)NCCC4=CCCCC4)ccc23)cc1 | 1.5%
SMILES | Pf Dd2 growth
Cc1ccccc1CC(=O)N1CCN(C2CCN(CCC(C)C)C2=O)CC1 (stereo not given) | i
CC(C)(C)C1CCC2(CC1)NC(=O)N(CC(=O)NC1CCc3ccccc31)C2=O (stereo not given) | -22.4%
CCOc1ccc(NC(=O)CC2C(=O)N(c3ccc(OC)cc3)C(=O)N2C2CCCCC2)cc1 (stereo not given) | 9.1%
Cc1cccc(S(=O)(=O)N(C)CC2CCOC2)c1 (stereo not given) | 24.2%[5.79 µM]
CC(C)NC(=O)CN1CN(c2ccccc2)C2(CCN(C(=O)NCc3ccccc3)CC2)C1=O | i
CC(=O)N1C[C@@H]2CCCN3CCC[C@@H]([C@H]23)[C@H]1CCCC(=O)NCCN(C)C1CCCCC1 | i
Cc1cn2cc(C(=O)N3CCCC4(C3)C(=O)N(C)c3ccccc34)ccc2n1 (stereo not given) | -14.4%
Cc1cccc(NC(=O)CSc2nc3ccccc3c3nc(CCn4cncc4C)nn23)c1 | 10µM*
CCOc1ccccc1NC(=O)N1CCCC(c2noc(COC)n2)C1 (stereo not given) | 5.3%
O=C(Cn1cccc1-c1nc(-c2ccccc2)no1)NCCCc1ccccc1 | -28.5%
Cc1c(Cl)cccc1-n1ncc(C(=O)Nc2ccc(F)cc2F)c1C1CCN(C(=O)OC(C)(C)C)CC1 | -2.5%
Cc1cccc(Cn2nc(-c3cccnc3)nc2C2(C(N)=O)CC2)c1 | 10.8%
COCCOC1CN(C2CCN(Cc3ccc(F)c(F)c3)CC2)C12CCCCC2 (stereo not given) | 2.51µM*
Cc1nc(CN2C[C@H](C(=O)Nc3ccc(F)cc3)C[C@@H]2c2ccc(F)cc2)cs1 | -25.9%[44.1 µM]
O=C(Nc1ccc2c(N3CCCC3)ncnc2c1)c1cc(F)ccc1Cl | 5.01µM*
CC(C)NC(=O)N[C@H]1CCN2C(=O)c3cc(Br)ccc3NC(=O)[C@@H]2C1 | 6.9%[44.1 µM]
COc1ccc(CN2C[C@@H](CO)[C@H](NC(=O)C3CCC3)C2)cc1 | 9.5%
CCN(C(=O)Cn1c(SCC(=O)Nc2ccc(OC)cc2)nc2ccccc21)c1cccc(C)c1 | 10µM*
COc1ccc(Cl)cc1C(=O)N1CCCN(c2cc(-c3ccc(Br)cc3)[nH]n2)CC1 | -21.4%
O=C(/C=C/c1cn(CC(O)CN2CCCCCC2)c2ccccc12)c1ccc(Br)cc1 (stereo not given) | 10µM*
Cc1cccc(C2C=C(c3ccc(C)c(C)c3)Nc3nnnn32)c1 (stereo not given) | 11.2µM*
CCn1ccc(C(=O)N2CCc3nc(NC)nc(C(=O)N4CCCC4)c3C2)n1 | -11.2%
